Reference: PubChem BioAssay AID1159580 (chemical genetic matrix, 2015)
Among all 5,500 compounds or so, about 2,000 (36%) were called active. About 18% were inconclusive and are not listed. Cut-off read from the data, not from the text of the source: active = normalized growth mostly below about 0.91 (no sharp cut-off); inconclusive = no clear call, values can overlap the other calls; inactive = mostly above about 0.92. Some of the results follow.

Assay: chemical genetic growth profiling, strain panel (AID 1159580);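 note: tested at 20 µM; growth read once vehicle control cultures reached saturation at 30 °C; 1 = growth at the plate median or of vehicle wells; lower values mean less growth of the strain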
Conditions: growth OD

Measured: normalized growth

CC1(C)C(C=C(Cl)Cl)C1C(=O)OC(C#N)c1cccc(Oc2ccccc2)c1 (stereo unspecified)
inactive: S. cerevisiae deletion strains, locus YAL013W, strain DEP1, stronger effect = lower value 0.996 | S. cerevisiae deletion strains, locus YBR021W, strain FUR4, stronger effect = lower value 0.962 | S. cerevisiae deletion strains, locus YBR229C, strain ROT2, stronger effect = lower value 0.986 | S. cerevisiae deletion strains, locus YCL029C, strain bik1, stronger effect = lower value 1.01 | S. cerevisiae deletion strains, locus YDL035C, strain GPR1, stronger effect = lower value 0.998 | S. cerevisiae deletion strains, locus YDL074C, strain BRE1, stronger effect = lower value 1.01 | S. cerevisiae deletion strains, locus YDL101C, strain DUN1, stronger effect = lower value 0.993 | S. cerevisiae deletion strains, locus YDL134C, strain PPH21, stronger effect = lower value 0.995 | S. cerevisiae deletion strains, locus YDL185W, strain tfp1, stronger effect = lower value 0.996 | S. cerevisiae deletion strains, locus YDL192W, strain arf1, stronger effect = lower value 1 | S. cerevisiae deletion strains, locus YDR101C, strain arx1, stronger effect = lower value 0.996 | S. cerevisiae deletion strains, locus YDR150W, strain NUM1, stronger effect = lower value 1 | S. cerevisiae deletion strains, locus YDR162C, strain NBP2, stronger effect = lower value 1.02 | S. cerevisiae deletion strains, locus YDR318W, strain mcm21, stronger effect = lower value 0.983 | S. cerevisiae deletion strains, locus YDR388W, stronger effect = lower value 1 | S. cerevisiae deletion strains, locus YDR502C, strain sam2, stronger effect = lower value 0.998 | S. cerevisiae deletion strains, locus YEL061C, strain CIN8, stronger effect = lower value 0.999 | S. cerevisiae deletion strains, locus YER110C, stronger effect = lower value 0.99 | S. cerevisiae deletion strains, locus YER155C, strain BEM2, stronger effect = lower value 0.999 | S. cerevisiae deletion strains, locus YER167W, strain BCK2, stronger effect = lower value 0.987 | S. cerevisiae deletion strains, locus YGL078C, strain dbp3, stronger effect = lower value 1 | S. cerevisiae deletion strains, locus YGL086W, strain mad1, stronger effect = lower value 0.954 | S. cerevisiae deletion strains, locus YGL248W, strain PDE1, stronger effect = lower value 0.983 | S. cerevisiae deletion strains, locus YGR078C, strain PAC10, stronger effect = lower value 1.01 | S. cerevisiae deletion strains, locus YGR135W, strain pre9, stronger effect = lower value 0.992 | S. cerevisiae deletion strains, locus YGR229C, strain SMI1, stronger effect = lower value 1 | S. cerevisiae deletion strains, locus YGR252W, strain gcn5, stronger effect = lower value 0.95 | S. cerevisiae deletion strains, locus YHR030C, strain SLT2, stronger effect = lower value 0.99 | S. cerevisiae deletion strains, locus YHR079C, strain IRE1 (second series), stronger effect = lower value 1 | S. cerevisiae deletion strains, locus YHR094C, strain hxt1, stronger effect = lower value 0.998 | S. cerevisiae deletion strains, locus YHR129C, strain ARP1, stronger effect = lower value 0.997 | S. cerevisiae deletion strains, locus YHR200W, strain rpn10, stronger effect = lower value 0.992 | S. cerevisiae deletion strains, locus YIL066C, strain RNR3, stronger effect = lower value 0.98 | S. cerevisiae deletion strains, locus YIL073C, strain SPO22, stronger effect = lower value 0.99 | S. cerevisiae deletion strains, locus YIL125W, strain kgd1, stronger effect = lower value 1.01 | S. cerevisiae deletion strains, locus YIR030C, strain dcg1, stronger effect = lower value 0.998 | S. cerevisiae deletion strains, locus YJL095W, strain BCK1, stronger effect = lower value 1.01 | S. cerevisiae deletion strains, locus YJL134W, strain LCB3, stronger effect = lower value 0.984 | S. cerevisiae deletion strains, locus YJL168C, strain set2, stronger effect = lower value 1 | S. cerevisiae deletion strains, locus YJL187C, strain SWE1 (second series), stronger effect = lower value 1 | S. cerevisiae deletion strains, locus YJR043C, strain POL32, stronger effect = lower value 0.987 | S. cerevisiae deletion strains, locus YJR075W, strain HOC1, stronger effect = lower value 0.998 | S. cerevisiae deletion strains, locus YKL009W, strain mrt4, stronger effect = lower value 0.96 | S. cerevisiae deletion strains, locus YKL068W, stronger effect = lower value 1 | S. cerevisiae deletion strains, locus YKL085W, strain MDH1 (second series), stronger effect = lower value 0.992 | S. cerevisiae deletion strains, locus YKL085W, strain MDH1, stronger effect = lower value 0.992 | S. cerevisiae deletion strains, locus YKL190W, strain CNB1, stronger effect = lower value 1 | S. cerevisiae deletion strains, locus YKR001C, strain vps1, stronger effect = lower value 0.976 | S. cerevisiae deletion strains, locus YLR039C, strain RIC1, stronger effect = lower value 0.969 | S. cerevisiae deletion strains, locus YLR058C, strain SHM2, stronger effect = lower value 0.993 | S. cerevisiae deletion strains, locus YLR102C, strain apc9, stronger effect = lower value 1 | S. cerevisiae deletion strains, locus YLR262C, strain YPT6, stronger effect = lower value 0.99 | S. cerevisiae deletion strains, locus YLR268W, strain sec22, stronger effect = lower value 1 | S. cerevisiae deletion strains, locus YLR330W, strain CHS5, stronger effect = lower value 0.995 | S. cerevisiae deletion strains, locus YLR342W, strain FKS1 (second series), stronger effect = lower value 0.951 | S. cerevisiae deletion strains, locus YLR371W, strain rom2, stronger effect = lower value 1 | S. cerevisiae deletion strains, locus YLR418C, strain cdc73, stronger effect = lower value 1.05 | S. cerevisiae deletion strains, locus YML016C, strain PPZ1, stronger effect = lower value 0.994 | S. cerevisiae deletion strains, locus YML032C, strain rad52, stronger effect = lower value 0.98 | S. cerevisiae deletion strains, locus YML124C, strain tub3, stronger effect = lower value 0.998 | S. cerevisiae deletion strains, locus YMR078C, strain ctf18, stronger effect = lower value 0.98 | S. cerevisiae deletion strains, locus YMR223W, strain ubp8, stronger effect = lower value 0.974 | S. cerevisiae deletion strains, locus YMR263W, strain SAP30, stronger effect = lower value 1.01 | S. cerevisiae deletion strains, locus YMR307W, strain GAS1, stronger effect = lower value 0.94 | S. cerevisiae deletion strains, locus YNL067W, strain RPL9B, stronger effect = lower value 1.01 | S. cerevisiae deletion strains, locus YNL128W, strain TEP1, stronger effect = lower value 1 | S. cerevisiae deletion strains, locus YNL153C, strain GIM3, stronger effect = lower value 1.01 | S. cerevisiae deletion strains, locus YNL233W, strain BNI4, stronger effect = lower value 1.01 | S. cerevisiae deletion strains, locus YNL250W, strain rad50, stronger effect = lower value 0.993 | S. cerevisiae deletion strains, locus YNL271C, strain bni1, stronger effect = lower value 0.998 | S. cerevisiae deletion strains, locus YNL298W, strain CLA4, stronger effect = lower value 0.964 | S. cerevisiae deletion strains, locus YNL307C, strain MCK1, stronger effect = lower value 0.991 | S. cerevisiae deletion strains, locus YNL322C, strain KRE1, stronger effect = lower value 0.994 | S. cerevisiae deletion strains, locus YNR052C, strain pop2, stronger effect = lower value 0.979 | S. cerevisiae deletion strains, locus YOL006C, strain TOP1, stronger effect = lower value 1.03 | S. cerevisiae deletion strains, locus YOL012C, strain htz1 1.96 | S. cerevisiae deletion strains, locus YOL147C, strain pex11, stronger effect = lower value 1.01 | S. cerevisiae deletion strains, locus YOR061W, strain CKA2, stronger effect = lower value 0.997 | S. cerevisiae deletion strains, locus YOR069W, strain VPS5, stronger effect = lower value 0.995 | S. cerevisiae deletion strains, locus YOR136W, strain idh2, stronger effect = lower value 1 | S. cerevisiae deletion strains, locus YOR144C, strain elg1, stronger effect = lower value 0.997 | S. cerevisiae deletion strains, locus YOR184W, strain ser1, stronger effect = lower value 0.983 | S. cerevisiae deletion strains, locus YOR316C, strain cot1, stronger effect = lower value 0.996 | S. cerevisiae deletion strains, locus YPL055C, strain LGE1, stronger effect = lower value 1.03 | S. cerevisiae deletion strains, locus YPL241C, strain CIN2, stronger effect = lower value 1 | S. cerevisiae deletion strains, locus YPR119W, strain clb2, stronger effect = lower value 1.01 | S. cerevisiae deletion strains, locus YPR141C, strain kar3, stronger effect = lower value 0.992 | S. cerevisiae deletion strains, locus YPR163C, strain tif3, stronger effect = lower value 1.01 | S. cerevisiae deletion strains, locus YPR167C, strain met16, stronger effect = lower value 0.99 | S. cerevisiae deletion strains, strain wtn01, stronger effect = lower value 0.991 | S. cerevisiae strains, strain wild type, stronger effect = lower value 1.01
